Experimental findings from PubChem BioAssay (NCATS) are described below.

Results filed as inconclusive are left out. Activity calls are given as the source filed them. The call rests on the fitted dose curve; in most records, active means well fitted inhibition curve with a large enough effect; inconclusive means small, poorly fitted or top-dose-only effect; inactive means flat fitted curve, though single readings scatter.

Holding throughout (assay): qHTS profiling for inhibitors of Plasmodium falciparum proliferation (AID 504749); further: nearly all actives have a fitted effect of over 60% in size
What all share (conditions): P. falciparum in erythrocytes, SYBR Green DNA, 72 h; series mostly up to 28.7 µM

One test relates to Dd2. The procedure, abridged:
(§1)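 Quantitative HTS: compounds pinned into medium, infected erythrocytes added (0.3% parasitemia, 2.5% hematocrit), 72 h culture at 37 C under 5% CO2. Saponin/Triton lysis with SYBR Green I, overnight RT, then fluorescence read.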

A further test has as its system ECU. The procedure, abridged: as §1
The next test relates to FAB9. The procedure, abridged:
as §1

A further test relates to GB4. The procedure, abridged: as §1
A further test relates to HB3. A digest of the protocol: as §1
In a further test the test system is ICS. A digest of the protocol: as §1
In another test the test system is JCK. The procedure, abridged: as §1
A further test relates to N140. The procedure, abridged:
as §1

The next test relates to P93_24. A digest of the protocol: as §1
A further test relates to P94_40. A digest of the protocol: as §1
The subject of a further test is PAD. A digest of the protocol: as §1
A further test has as its system PC15. The procedure, abridged:
as §1

The subject of the next test is PC26. The procedure, abridged:
as §1

The subject of a further test is PC49. The procedure, abridged: as §1
The next test deals with SC27B. The procedure, abridged: as §1
In a further test the test system is TAB109. A digest of the protocol:
as §1

In another test the test system is TAB113. The procedure, abridged: as §1
The test system of the next test is TAB165. The procedure, abridged:
as §1

A further test concerns W2. The procedure, abridged:
as §1
Potency means the concentration at half of the fitted maximal effect.

As to `COCC(=O)O[C@]1(CCN(C)CCCc2nc3ccccc3[nH]2)CCc2cc(F)ccc2[C@@H]1C(C)C`, the Potency with Dd2 was 0.224 µM (active); in the test with ECU, 4.47 µM (active); with FAB9, 10 µM (active); in the test on GB4, 0.151 µM (active); in the test with HB3, 7.94 µM (active); in the test on ICS, 1.78 µM (active). Further, the Potency with JCK was 7.94 µM (active); with N140, 0.562 µM (active); in the test on P93_24, 1.58 µM (active); in the test with P94_40 it was 2.82 µM (active); with PAD, 3.55 µM (active); in the test with PC15, 4.47 µM (active). Further, the Potency in the test with PC26 was 3.38 µM (active); in the test on PC49, 1.12 µM (active); with SC27B, 1.78 µM (active); with TAB109, 2.24 µM (active); with TAB113, 2 µM (active); with TAB165 it was 2 µM (active). The Potency with W2 was 0.12 µM (active).

Regarding `CN(C)CCN(Cc1cccs1)c1ccccn1`, the Potency in the test with Dd2 was 3.98 µM (active); with GB4 it was 3.79 µM (active); in the test with N140 it was 11.2 µM (active); in the test with P93_24, 7.94 µM (active); in the test with P94_40, 10 µM (active); in the test on PC49 it was 10 µM (active). Besides, the figures for the Potency in the test on TAB109 and with W2 were 4.47 µM (active) and 1.9 µM (active), respectively. For the same molecule, the Potency result with ECU, with FAB9 and with HB3 was “inactive” throughout.

Regarding `C[N+](C)(C)CCCCCCCCCC[N+](C)(C)C`, the Potency was 3.16 µM (active) in the test with Dd2; 10 µM (active) with ECU; 5.01 µM (active) in the test on FAB9; 3.01 µM (active) in the test with GB4; 1.58 µM (active) in the test with HB3; 2.24 µM (active) in the test on ICS. Also, the Potency in the test on JCK was 11.2 µM (active); in the test with N140 it was 2.82 µM (active); with P93_24 it was 2.51 µM (active); with P94_40 it was 2.51 µM (active); in the test with PAD it was 2.24 µM (active); in the test with PC15, 8.91 µM (active). Moreover, the Potency with PC26 was 6.01 µM (active); in the test on PC49, 3.98 µM (active); in the test on SC27B it was 3.98 µM (active); in the test with TAB109, 3.55 µM (active); in the test with TAB113 it was 2.82 µM (active); in the test with TAB165, 3.16 µM (active). Further, the Potency with W2 is 4.78 µM (active).

Turning to `CCNC(=O)N1CCN(CCCC(c2ccc(F)cc2)c2ccc(F)cc2)CC1`, the Potency in the test with Dd2 is 2 µM (active); with ECU, 2.51 µM (active); with FAB9, 3.98 µM (active); with GB4, 10.7 µM (active); with HB3, 4.47 µM (active); in the test on ICS, 2.82 µM (active). The Potency in the test on JCK is 10 µM (active); with N140, 2.82 µM (active); in the test with P93_24, 2 µM (active); in the test with P94_40, 2.82 µM (active); in the test on PAD, 3.55 µM (active); in the test on PC15, 3.55 µM (active). In addition, the Potency in the test on PC26 is 4.78 µM (active); in the test on PC49, 0.891 µM (active); with SC27B, 2 µM (active); in the test on TAB109 it was 2.24 µM (active); in the test on TAB113, 2.24 µM (active); with TAB165, 2 µM (active). The Potency in the test on W2 is 0.953 µM (active).

For the molecule `CN(C)CCCN1c2ccccc2Sc2ccc(C(F)(F)F)cc21`, the Potency in the test with ECU is 12.6 µM (active); in the test with ICS, 10 µM (active); in the test with PC49, 8.91 µM (active); with TAB165 it was 12.6 µM (active); in the test on W2, 6.75 µM (active). Besides, the Potency entry in the test on FAB9 and in the test on HB3 was “inactive” throughout.

Consider `CCOC(=O)C1=C(C)NC(C)=C(C(=O)OC)C1c1cccc(Cl)c1Cl` (stereo not drawn), for which the Potency entry with Dd2, in the test with ECU, with FAB9, with GB4, with HB3 and in the test with JCK was “inactive” each time. Moreover, the Potency result in the test on N140, in the test on P93_24, in the test on P94_40, with PAD, in the test on PC15 and in the test on PC49 was “inactive” throughout. Besides, the Potency result with TAB109 and in the test with TAB113 was “inactive” each time.

Take `CCCCNC(=O)NS(=O)(=O)c1ccc(C)cc1`: the Potency result in the test on Dd2, with ECU, in the test on FAB9, in the test on GB4, in the test on HB3 and in the test on ICS was “inactive” each time. Besides, the Potency result in the test on JCK, in the test with N140, in the test with P93_24, in the test with P94_40, in the test with PAD and in the test with PC15 was “inactive” throughout. Besides, the Potency result in the test on PC26, in the test with PC49, in the test with SC27B, in the test on TAB109, with TAB113 and in the test with TAB165 was “inactive” in each case. The Potency result in the test on W2 is “inactive”.
